Source: PubChem BioAssay AID2315 (National Center for Advancing Translational Sciences (NCATS), 2010)
The campaign covered roughly 290,000 compounds. About 27,000 (9.3%) were called active. No stated cut-off is given here; in the data, active means inhibition mostly above about 28% (no sharp cut-off); inactive means mostly below about 43%. What follows is part of a selection rich in actives, with near analogues and random picks from the rest.

Test: A qHTS for Small Molecule Inhibitors of Shiga Toxin; further: 0% is about no effect
Details: Vero cells, Shiga toxin protein synthesis inhibition reporter; at 38.7 µM, stronger effect = higher value
In the case of COc1ccc(C2NC(=O)N(C)C(C)=C2[N+](=O)[O-])cc1 (stereo unspecified), the inhibition was -11.1% (inactive).
In the case of CCCS(=O)(=O)N1CCN=C1SCc1cccc(F)c1, the inhibition was -4.79% (inactive).
In the case of CC1(C)NC(=O)N(CC(=O)Nc2cc(C(F)(F)F)cc(C(F)(F)F)c2)C1=O, the inhibition was 10.9% (inactive).
In the case of O=C(CSc1ccc(/C=N/NC(=O)c2cccc(F)c2)o1)Nc1ccccc1, the inhibition was 44.3% (active).
With COc1ccc(CN(C)C(=O)Cc2c[nH]c3ccccc23)c(OC)c1OC the inhibition was -4.06% (inactive).
In the case of Cc1cccc(NC(=O)c2ccc([N+](=O)[O-])o2)c1, the inhibition was 55.5% (active).
For c1ccc(-c2cc(-c3nnc4sc(-c5ccccn5)nn34)[nH]n2)cc1, the inhibition was 11.6% (inactive).
With O=S(=O)(Nc1ccc2cn[nH]c2c1)c1ccccc1 the inhibition was 24% (inactive).
For COc1cccc(Cn2cc(/C=N/NC(=O)c3cc(O)cc(O)c3)c3ccccc32)c1, the inhibition was -3.1% (inactive).
For CCOC(=O)CNC(=O)CSc1ncccc1-c1nc2ccccc2[nH]1, the inhibition was -7.03% (inactive).
In the case of COC(=O)c1c(NC(=O)c2ccccc2F)sc2c1C(C(=O)OC)CC2 (stereo unspecified), the inhibition was -16.3% (inactive).
For CCc1ccc(C(=O)NN=C2CCCCCC2)s1, the inhibition was 50.4% (active).
In the case of COc1ccc(N(CC(=O)Nc2cc(OC)cc(OC)c2)S(=O)(=O)c2c(C)n[nH]c2C)cc1, the inhibition was 5.74% (inactive).
In the case of O=C1CCC(CCC(=O)N2CCCC(C(=O)c3ccc(Cl)cc3)C2)=NN1 (stereo unspecified), the inhibition was 12.9% (inactive).
In the case of Oc1ccc(-c2nncn2-c2ccccc2)cc1, the inhibition was -7.57% (inactive).
For COc1ccccc1OCc1nc2ccccc2s1, the inhibition was 63.5% (active).
For CC(C)c1ccc(NC(=S)NC2CC3C=CC2C3)cc1 (stereo unspecified), the inhibition was 81.8% (active).
For O=C(/C=C/c1ccc([N+](=O)[O-])o1)NNC(=O)c1ccc(F)cc1, the inhibition was 120% (active).
With CN1c2ccc([N+](=O)[O-])cc2C(C)(C)C12C=Cc1cc(C(=O)O)ccc1O2 (stereo unspecified) the inhibition was 6.92% (inactive).
For CCOC(=O)C1=C(c2ccccc2)NC(=O)NC1c1cc(OCC)c(O)c([N+](=O)[O-])c1 (stereo unspecified), the inhibition was -6.05% (inactive).
For O=C(c1ccc(F)cc1)N1CCCC(C(=O)N2CCCCC2)C1 (stereo unspecified), the inhibition was 4.46% (inactive).
In the case of COc1ccc(-n2nnnc2SCC(=O)Nc2ccccc2)cc1, the inhibition was -15.5% (inactive).
For Cc1ccc(C)c(NC(=O)NNC(=O)c2ccc3ccccc3c2O)c1, the inhibition was -2.25% (inactive).
For O=C(CNC(=O)c1ccccc1F)c1ccc(Br)cc1, the inhibition was 79.7% (active).
In the case of Cc1nn(-c2ccccc2)c(NC(=O)c2cccs2)c(-c2ccc(Cl)cc2)c1=O, the inhibition was 7.45% (inactive).
In the case of O=C(/C=C/c1cccc([N+](=O)[O-])c1)N1CCN(Cc2ccccc2)CC1, the inhibition was 12.7% (inactive).
With Cc1ccc(NC2CCCN(C(=O)CCC3(C)CC3)C2)cc1C (stereo unspecified) the inhibition was -22.1% (inactive).
In the case of CCCc1nnc(SCC(=O)N2C(C)CCCC2C)n1CC (stereo unspecified), the inhibition was 3.99% (inactive).
With O=C(Nc1nc(-c2ccc3c(c2)OCO3)cs1)c1ccncc1 the inhibition was 42.9% (inactive).
For Clc1ccc2nc(CSc3ccccc3)cn2c1, the inhibition was 31.5% (active).
For COc1cccc(C2CC(c3ccccc3)=NN2S(=O)(=O)c2ccccc2)c1OC (stereo unspecified), the inhibition was -3.39% (inactive).
For COc1ccc(C(=O)Nc2cccc(S(C)(=O)=O)c2)cc1, the inhibition was 21.9% (inactive).
For COc1ccc(-n2nc(C(=O)NCC(=O)N3CCC(C(N)=O)CC3)c3ccccc3c2=O)cc1OC, the inhibition was -12.3% (inactive).
In the case of COc1cc(NC(=O)C2=CC(c3ccc(C)cc3)=NS(=O)(=O)N2C)cc(OC)c1OC, the inhibition was 7.86% (inactive).
With COc1cc(NC(=O)NCC2CCN(Cc3ccc(C)cc3)CC2)cc(OC)c1OC the inhibition was 19.7% (inactive).
With COc1ccc(S(=O)(=O)n2nc(C)c(S(=O)(=O)N3CCOCC3)c2C)cc1 the inhibition was 13.2% (inactive).
For COc1cc(C(=O)NC2CCN(Cc3ccccc3)CC2)cc(Cl)c1OC(C)C, the inhibition was 2.17% (inactive).
With N=c1c2c(-c3ccccc3)c(-c3ccccc3)n(Cc3ccccc3)c2ncn1CCCO the inhibition was -13.5% (inactive).
In the case of COc1cccc(NC(=O)CS(=O)(=O)c2cn(CC(=O)N3CCOCC3)c3ccccc23)c1, the inhibition was -10.3% (inactive).
In the case of Cc1ccc(NC(=O)COC(=O)C2C3CC4OC(=O)C2C4C3)cc1Cl (stereo unspecified), the inhibition was 17.4% (inactive).
With Cc1ccc([N+](=O)[O-])cc1S(=O)(=O)N1CCCN(C)CC1 the inhibition was -3.46% (inactive).
With Cc1ccc(-c2nc3ccccc3[nH]2)cc1N the inhibition was 106% (active).
For COc1ccc(/C(C)=N/NC(=O)c2ccc3nc[nH]c3c2)cc1, the inhibition was -11.9% (inactive).
In the case of O=C(CSc1nnc2ccc(-c3ccncc3)nn12)N1CCCCC1, the inhibition was -15.9% (inactive).
With CCOC(=O)c1cnc(Nc2nc3ccccc3o2)nc1CSC(=S)N1CCCCC1 the inhibition was 36.8% (inactive).
For Cc1ccnc(NC(=O)c2ccoc2C)c1, the inhibition was 62.3% (active).
With Cc1cccc(N(C(=O)Cn2nnc(-c3ccc(C)o3)n2)C(C(=O)NC2CCCC2)c2ccncc2)c1 (stereo unspecified) the inhibition was -3.72% (inactive).
For O=C(/C=C/NCc1ccc(F)cc1)c1ccccc1, the inhibition was 61.7% (active).
In the case of Cc1cc(=O)oc2cc(OC(C)C(=O)NCCc3ccc(S(N)(=O)=O)cc3)ccc12 (stereo unspecified), the inhibition was -15.1% (inactive).
In the case of CCOc1ccc(/C=C2\SC(=S)N(NC(=O)c3ccncc3)C2=O)cc1OC, the inhibition was -10.1% (inactive).
In the case of CC1CCCCN1C(=O)Cn1c(=O)oc2cc(S(=O)(=O)N3CCCCC3)ccc21 (stereo unspecified), the inhibition was 12.7% (inactive).
In the case of Cc1nc(-c2ccc(NC(=O)c3cccs3)cc2)cs1, the inhibition was 45.3% (active).
For COc1cc(/C=C(\C#N)c2nc3c(s2)CC(C)CC3)ccc1O (stereo unspecified), the inhibition was 62.8% (active).
In the case of O=C(CSCc1ccc(Cl)cc1)N1CCN(Cc2ccc3c(c2)OCO3)CC1, the inhibition was 1.49% (inactive).
With Cc1cc(OC(C)C(=O)Nc2ccc(S(=O)(=O)Nc3onc(C)c3C)cc2)cc(C)c1Cl (stereo unspecified) the inhibition was -8.09% (inactive).
With c1csc(-c2nc(-c3ccncc3)no2)c1 the inhibition was 58.2% (active).
In the case of Cc1ccc(S(=O)(=O)NC(=O)c2cccc(C)c2)cc1, the inhibition was 18.1% (inactive).
For COc1ccc(/C=N/NC(=O)c2ccncc2)cc1CN1CCCc2ccccc21, the inhibition was -1.95% (inactive).
For O=C(Cn1cnc2ccccc21)Nc1ccccc1-c1ccccc1, the inhibition was -2.99% (inactive).
In the case of N#C/C(=C/c1ccc(Cl)cc1)NC(=O)c1ccccc1, the inhibition was 69.2% (active).
For Cc1cccc(C(=O)c2cccc(C)c2)c1, the inhibition was 43.6% (inactive).
In the case of CN(c1ccccc1)S(=O)(=O)c1cccc(NC(=O)Cc2c(F)cccc2Cl)c1, the inhibition was -0.293% (inactive).
With O=C(/C=C/c1ccco1)NC(=S)Nc1ccccc1Br the inhibition was 26.6% (inactive).
For COc1ccc(S(=O)(=O)NC(C)c2ccccc2)cc1C(=O)N1CCCCC1 (stereo unspecified), the inhibition was -7.47% (inactive).
In the case of COc1cc2c(cc1OC)C(C)N(S(=O)(=O)c1cnc(Cl)c(Cl)c1)CC2 (stereo unspecified), the inhibition was -3.13% (inactive).
With COc1ccc2c(c1)C(NS(=O)(=O)OCC(Cl)(Cl)Cl)CCC2 (stereo unspecified) the inhibition was -7.98% (inactive).
In the case of CN1CCN(/N=C/c2ccc(-c3ccc([N+](=O)[O-])cc3)o2)CC1, the inhibition was 46.8% (active).
In the case of Cc1ccccc1Nc1c(-c2ccccc2)nc2ncccn12, the inhibition was 19.2% (inactive).
In the case of O=C(CC1NCCNC1=O)Nc1cc(Cl)cc(Cl)c1 (stereo unspecified), the inhibition was -12.8% (inactive).
In the case of [2H]C(CCOS(N)(=O)=O)c1ccccc1 (stereo unspecified), the inhibition was -5.48% (inactive).
With Cc1cccc(CSc2nnc(C)c(=O)n2N)c1 the inhibition was -13% (inactive).
With COC(=O)c1ccc(CSc2nc3cc(Cl)ccc3o2)cc1 the inhibition was -12.3% (inactive).
With O=C(Cn1cc(C(=O)c2cccs2)c2ccccc21)NCc1cccs1 the inhibition was 16.3% (active).
With COc1cccc(C(=O)Nc2ccc(NC(=O)c3ccco3)cn2)c1 the inhibition was 124% (active).
With O=C(CSc1nc(-c2ccccc2)cs1)Nc1cccc([N+](=O)[O-])c1 the inhibition was 81.3% (active).
With O=C(Cn1nc(C(F)(F)F)c2c1CCC2)NCc1ccc(F)cc1 the inhibition was -2.3% (inactive).
With O=c1c(Cl)c(NC2CC2)cnn1-c1ccccc1 the inhibition was 107% (inactive).
With CCCn1c(C2CCCN2c2nc(-c3ccc(C)cc3)cs2)nc2cc(Cl)c(N3CCCCC3)cc21 (stereo unspecified) the inhibition was 26.1% (inactive).
With CC(=O)Nc1ccc(-c2csc(NC=C3C(=O)OC(C)(C)OC3=O)n2)cc1 the inhibition was 54% (inactive).
For CN(c1ccccc1)S(=O)(=O)c1ccc(C(=O)NCCc2ccccc2)cc1, the inhibition was 50.1% (active).
For COc1ccc(-c2cc(=O)oc3cc(OC(C)C(=O)Nc4ccc(CN5CCOCC5)cc4)ccc23)cc1 (stereo unspecified), the inhibition was -3.54% (inactive).
In the case of Cc1ccccc1C(=O)NC(=S)Nc1ccc(N2CCN(C(=O)c3ccccc3)CC2)cc1, the inhibition was -15.7% (inactive).
In the case of COc1cccc(CNc2nc(C(F)(F)F)nc3ccccc23)c1, the inhibition was -1.59% (inactive).
With Cc1[nH]n(C(N)=S)c(=O)c1N=Nc1ccc(Cl)cc1Cl the inhibition was 44.3% (active).
With CCCn1c(C(O)c2ccc(OCC)cc2)nc2ccccc21 (stereo unspecified) the inhibition was -6.45% (inactive).
With CC(=O)N1c2ccc(S(=O)(=O)N3CCC(C(=O)N4CCN(c5ccccc5)CC4)CC3)cc2CC1C (stereo unspecified) the inhibition was -2.12% (inactive).
With Cc1ccsc1C(=O)N[C@@H](C)c1nnc2ccccn12 the inhibition was -1.3% (inactive).
With FC(F)(F)c1ccnc(Oc2ccc(C3=NCCS3)cc2)c1 the inhibition was 64.7% (active).
For COCC1CCCN(Cc2nc(-c3ccc4c(c3)OCO4)no2)C1 (stereo unspecified), the inhibition was 53.7% (active).
For Cc1ccccc1OC/C(O)=C(\C#N)c1nc2ccccc2[nH]1, the inhibition was -10.2% (inactive).
With Cc1nn(C)c(C)c1C(C)NC(=O)c1ccc(OC2CCN(Cc3ccccn3)CC2)cc1 (stereo unspecified) the inhibition was 8.35% (inactive).
With O=C(Nc1cccc(-c2cccc(Cl)c2)c1)C1CCN(C2CCC2)CC1 the inhibition was 18.3% (inactive).
With CCCCCC(=O)NC(=S)NNC(=O)c1ccc([N+](=O)[O-])cc1 the inhibition was -13.4% (inactive).
For NC(=O)c1cc2ccccc2o/c1=N/NC(=O)c1cccc(F)c1, the inhibition was 13.8% (inactive).
With Cc1ccc(NC(=O)CCC(=O)N/N=C/c2ccco2)c(C)c1 the inhibition was 9.07% (inactive).
For CCS(=O)(=O)Nc1ccc(C2=NN(C(C)=O)C(c3cccs3)C2)cc1 (stereo unspecified), the inhibition was 12.4% (inactive).
With Oc1ccc(-c2c(-c3ccccc3)nn3c(C(F)(F)F)cc(C(F)(F)F)nc23)cc1 the inhibition was -10.8% (inactive).
With O=C(CSc1ncccn1)NC(=O)NCc1ccccc1 the inhibition was 34.2% (inactive).
In the case of Nc1ccc(N=Nc2ccccc2Cl)c(N)n1, the inhibition was 105% (active).
With COC(=O)c1cc(CNC(=O)CC(C)c2ccccc2)ccc1OC (stereo unspecified) the inhibition was -4.17% (inactive).
For Cn1cccc1C(=O)N1CCc2ccccc2C1, the inhibition was 36.9% (inactive).
